Data on 14 compounds can be found in PubChem BioAssay (NCI).

SMILES strings stand for the structures. This is part of a sample that, as a whole, favours compounds with a hit. Of some 83,000 tested, about 20% had one in any assay.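 Growth was measured after 48 h exposure to one concentration of compound in 96-well plates. Values under 10 count as active.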 The source made the active and inactive calls.

The assay deals with NCI/ADR-RES ovarian. In words: NCI-60 one-dose screen, 48 h (100 = growth as untreated, 0 = no growth, -100 = all killed). To be noted: 10 µM unless noted.
For the compound `CCN1C(=O)N(CC)C2SC(N/N=C/c3cccs3)=NC21` (centres undefined), the growth is -0.335% (active).

Take `O=C1NC(=O)/C(=C/c2ccc(OCc3cc4ccccc4nc3Cl)cc2)S1`: the growth was 100% (inactive).

Regarding `CCNC(=O)Oc1ccc(/C(=C(/C)c2ccc(Cl)cc2)c2ccc(OCCN3CCCC3)cc2)cc1`, the growth is 78.7% (inactive). For the compound `O=C(O)CNS(=O)(=O)c1ccc(Oc2ccc(S(=O)(=O)NCC(=O)O)cc2)cc1`, the growth is 102% (inactive). Under `Cc1cc(NS(=O)(=O)c2ccc(-c3cnc(C4CC4)o3)cc2)ccc1I` stands 14.3% (inactive); under `COc1ccc(C(=O)c2c(N)c(C#N)cn2-c2cccc(OC)c2)cc1`, 9.32% (active). In the case of `COc1ccc(CCN2C(=O)CSC2=S)cc1OC`, the growth was 101% (inactive).

`Cc1ccc(/C=C/CC(=O)Nc2ccc(C(=O)Nc3ccc(F)cc3N)cc2)cn1`: the growth is 90% (inactive).

With `O=C(NNc1nc2cc(F)cc(F)c2n2cccc12)c1ccncn1`, the growth is 1.44% (active). Consider `C[C@H]1[C@H](C)CC[C@]2(COC(=O)c3cccnc3)CC[C@]3(C)C(=CC[C@@H]4[C@@]5(C)CCCNC(C)(C)[C@@H]5CC[C@]43C)[C@H]12`, for which the growth is 88.5% (inactive).

On to `Fc1ccccc1/C=C(/C1=NCCN1)n1cnc2ccccc21`, for which the growth was 104% (inactive). Under `COc1ccc(CN2C(=O)/C(=C/c3nc(CO)cs3)SC2=S)cc1` stands 97.8% (inactive); under `O=C(Nc1cc(F)cc2cccnc12)c1cnc(N2CCOCC2)cn1`, 78.2% (inactive).

Take `CC1OC(O[C@@H]2[C@H](O)C(CO)OC(O[C@H]3COC(O[C@H]4CC[C@]5(C)[C@H]6CC[C@]78OC[C@@]9(CCC(C)(C)C[C@H]97)[C@H](O)C[C@@]8(C)[C@]6(C)CC[C@H]5C4(C)C)[C@@H](OC4OC(CO)[C@@H](O)[C@@H](O)[C@@H]4O)[C@@H]3O)[C@H]2OC2OC[C@@H](O)[C@@H](O)[C@@H]2O)[C@@H](O)[C@@H](O)[C@H]1O` (some centres undefined): the growth is -44.2% (active).
